# Assays:
# Assay in all cases: DAPPL (digital affinity profiling via proximity ligation, sequencing); 10 mM Tris-HCl pH 7.5, 50 mM NaCl, 1 mM DTT, 4% glycerol, room temperature, 30 min; GST-TFs on glutathione beads, 16-mer random dsDNA library, 0.1% formaldehyde crosslink after washing; high values mean tight binding
# [1] = target: T1, FLI1 (Homo sapiens, UniProt Q01543 1-452); details: protein: recombinant; tags: N-terminal GST; dsDNA, one strand shown
# T1 sequence: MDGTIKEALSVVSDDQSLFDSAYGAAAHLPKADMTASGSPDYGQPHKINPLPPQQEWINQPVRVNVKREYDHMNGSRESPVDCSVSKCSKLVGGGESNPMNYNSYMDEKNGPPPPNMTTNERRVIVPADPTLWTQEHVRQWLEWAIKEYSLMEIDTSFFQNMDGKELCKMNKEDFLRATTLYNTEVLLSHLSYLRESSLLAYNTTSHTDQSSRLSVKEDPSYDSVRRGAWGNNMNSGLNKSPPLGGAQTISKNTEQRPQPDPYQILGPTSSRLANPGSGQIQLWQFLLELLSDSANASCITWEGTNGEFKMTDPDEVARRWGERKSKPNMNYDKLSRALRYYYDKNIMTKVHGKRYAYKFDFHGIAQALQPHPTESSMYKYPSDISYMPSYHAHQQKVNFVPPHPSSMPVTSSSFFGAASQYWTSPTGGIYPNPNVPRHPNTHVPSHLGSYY
# Method in brief: (§1)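 Binding signal is defined as a hexamer's read frequency for one factor over its frequency for the tag-only sample. To obtain reads, GST-fused human transcription factors were expressed in yeast, captured on glutathione beads, barcoded with DNA and pooled with that sample. Pools met 200 nmole of a 16-mer random double-stranded DNA library in Tris/NaCl/DTT/glycerol buffer for 30 min at room temperature before washing, 0.1% formaldehyde crosslinking, proximity ligation (BsaI/T4 ligase, 1 h, 37 °C), PCR and Illumina NextSeq500 sequencing.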
# [2] = target: T2, ELK1 (Homo sapiens, UniProt P19419 1-428); details: protein: recombinant; tags: N-terminal GST; dsDNA, one strand shown
# T2 sequence: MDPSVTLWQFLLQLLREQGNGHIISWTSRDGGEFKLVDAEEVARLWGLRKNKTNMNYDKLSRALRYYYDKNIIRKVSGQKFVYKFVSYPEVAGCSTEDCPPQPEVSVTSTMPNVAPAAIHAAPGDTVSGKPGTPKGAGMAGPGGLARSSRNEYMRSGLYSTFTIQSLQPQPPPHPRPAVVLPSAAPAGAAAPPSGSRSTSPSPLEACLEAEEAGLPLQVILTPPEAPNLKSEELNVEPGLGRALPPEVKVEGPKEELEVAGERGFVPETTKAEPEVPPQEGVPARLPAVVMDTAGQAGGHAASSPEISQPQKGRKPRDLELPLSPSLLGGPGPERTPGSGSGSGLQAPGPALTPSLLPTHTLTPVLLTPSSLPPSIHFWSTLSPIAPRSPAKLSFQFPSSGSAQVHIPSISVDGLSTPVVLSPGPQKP
# Method in brief: as §1
# [3] = target: T3, GABPA (Homo sapiens, UniProt Q06546 1-454); details: protein: recombinant; tags: N-terminal GST; dsDNA, one strand shown
# T3 sequence: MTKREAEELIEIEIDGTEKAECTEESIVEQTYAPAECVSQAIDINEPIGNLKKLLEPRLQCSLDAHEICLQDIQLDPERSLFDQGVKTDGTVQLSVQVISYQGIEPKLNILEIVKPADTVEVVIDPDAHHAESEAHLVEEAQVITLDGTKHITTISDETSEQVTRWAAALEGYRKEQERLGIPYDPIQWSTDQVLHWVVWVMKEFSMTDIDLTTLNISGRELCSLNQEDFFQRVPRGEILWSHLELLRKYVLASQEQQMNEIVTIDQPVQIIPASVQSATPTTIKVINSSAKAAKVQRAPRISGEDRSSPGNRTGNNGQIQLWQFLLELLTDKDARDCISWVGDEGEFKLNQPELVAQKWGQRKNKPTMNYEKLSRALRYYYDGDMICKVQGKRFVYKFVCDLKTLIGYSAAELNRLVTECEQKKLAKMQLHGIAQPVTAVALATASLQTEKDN
# Method in brief: as §1
# [4] = target: T4, ERG (Homo sapiens, UniProt P11308 1-479); details: protein: recombinant; tags: N-terminal GST; dsDNA, one strand shown
# T4 sequence: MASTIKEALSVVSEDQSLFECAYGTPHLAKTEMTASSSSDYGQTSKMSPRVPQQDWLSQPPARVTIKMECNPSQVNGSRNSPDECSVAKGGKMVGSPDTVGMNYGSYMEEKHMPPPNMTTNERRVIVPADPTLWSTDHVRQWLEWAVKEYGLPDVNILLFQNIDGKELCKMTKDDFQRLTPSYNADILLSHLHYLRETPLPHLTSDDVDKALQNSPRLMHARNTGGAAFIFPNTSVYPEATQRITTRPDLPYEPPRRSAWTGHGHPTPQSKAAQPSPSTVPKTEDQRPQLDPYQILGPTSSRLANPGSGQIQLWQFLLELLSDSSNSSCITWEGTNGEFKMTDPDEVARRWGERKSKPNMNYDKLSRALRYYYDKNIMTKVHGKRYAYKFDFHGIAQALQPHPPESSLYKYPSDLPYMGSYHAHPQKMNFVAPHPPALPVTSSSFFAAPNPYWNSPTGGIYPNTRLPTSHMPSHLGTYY
# Method in brief: as §1
# [5] = target: ELF1 (Homo sapiens, UniProt P32519 1-619); details: protein: recombinant; tags: N-terminal GST; dsDNA, one strand shown
# ELF1, sequence (P32519 whole entry): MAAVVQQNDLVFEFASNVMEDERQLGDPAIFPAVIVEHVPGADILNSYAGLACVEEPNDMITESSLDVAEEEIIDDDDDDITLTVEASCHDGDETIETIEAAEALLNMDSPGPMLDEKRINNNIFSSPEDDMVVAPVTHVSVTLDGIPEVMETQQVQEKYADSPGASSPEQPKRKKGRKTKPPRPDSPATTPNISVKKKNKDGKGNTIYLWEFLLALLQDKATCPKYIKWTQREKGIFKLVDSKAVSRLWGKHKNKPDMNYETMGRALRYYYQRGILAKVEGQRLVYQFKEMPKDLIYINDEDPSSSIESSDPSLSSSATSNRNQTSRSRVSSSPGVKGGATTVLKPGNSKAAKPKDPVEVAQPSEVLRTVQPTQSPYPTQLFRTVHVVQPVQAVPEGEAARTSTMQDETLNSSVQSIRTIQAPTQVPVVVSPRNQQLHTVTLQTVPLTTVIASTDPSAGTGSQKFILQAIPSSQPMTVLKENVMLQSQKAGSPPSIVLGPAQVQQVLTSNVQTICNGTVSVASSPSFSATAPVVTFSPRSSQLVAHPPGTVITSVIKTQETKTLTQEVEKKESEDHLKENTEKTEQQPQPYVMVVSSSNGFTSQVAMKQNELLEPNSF
# Method in brief: as §1
# [6] = target: T5, EHF (Homo sapiens, UniProt Q9NZC4 1-300); details: protein: recombinant; tags: N-terminal GST; dsDNA, one strand shown
# T5 sequence: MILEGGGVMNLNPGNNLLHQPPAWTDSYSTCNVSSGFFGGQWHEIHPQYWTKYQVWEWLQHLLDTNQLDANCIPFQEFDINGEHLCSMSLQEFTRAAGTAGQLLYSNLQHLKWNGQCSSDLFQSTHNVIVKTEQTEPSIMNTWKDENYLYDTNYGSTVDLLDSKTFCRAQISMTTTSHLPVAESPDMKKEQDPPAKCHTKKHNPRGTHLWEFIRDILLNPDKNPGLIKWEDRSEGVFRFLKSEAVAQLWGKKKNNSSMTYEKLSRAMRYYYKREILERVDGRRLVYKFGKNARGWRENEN
# Method in brief: as §1
# [7] = target: SPI1 (Homo sapiens, UniProt P17947 1-270); details: protein: recombinant; tags: N-terminal GST; dsDNA, one strand shown
# Method in brief: as §1
# [8] = target: SPIB (Homo sapiens, UniProt Q01892 1-262); details: protein: recombinant; tags: N-terminal GST; dsDNA, one strand shown
# SPIB, sequence (Q01892 whole entry): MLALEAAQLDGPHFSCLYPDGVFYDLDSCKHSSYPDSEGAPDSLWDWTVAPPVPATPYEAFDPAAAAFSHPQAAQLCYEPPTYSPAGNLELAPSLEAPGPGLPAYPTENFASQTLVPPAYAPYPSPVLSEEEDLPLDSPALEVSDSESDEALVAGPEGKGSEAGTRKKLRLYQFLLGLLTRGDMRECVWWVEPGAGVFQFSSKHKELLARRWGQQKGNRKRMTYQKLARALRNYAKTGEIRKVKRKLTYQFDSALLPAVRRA
# Method in brief: as §1
# [9] = target: T6, ELK3 (Homo sapiens, UniProt P41970 1-407); details: protein: recombinant; tags: N-terminal GST; dsDNA, one strand shown
# T6 sequence: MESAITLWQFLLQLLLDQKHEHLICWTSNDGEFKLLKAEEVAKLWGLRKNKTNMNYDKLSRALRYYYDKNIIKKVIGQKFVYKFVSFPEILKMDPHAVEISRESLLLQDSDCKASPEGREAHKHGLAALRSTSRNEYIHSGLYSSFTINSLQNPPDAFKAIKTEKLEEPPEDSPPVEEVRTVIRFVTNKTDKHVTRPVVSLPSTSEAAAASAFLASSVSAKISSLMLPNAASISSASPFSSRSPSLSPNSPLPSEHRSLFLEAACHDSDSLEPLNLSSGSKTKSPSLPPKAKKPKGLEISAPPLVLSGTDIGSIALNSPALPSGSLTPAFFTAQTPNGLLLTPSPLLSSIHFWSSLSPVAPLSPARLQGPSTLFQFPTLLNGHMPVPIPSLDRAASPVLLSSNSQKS
# Method in brief: as §1
# [10] = target: T7, FEV (Homo sapiens, UniProt Q99581 1-238); details: protein: recombinant; tags: N-terminal GST; dsDNA, one strand shown
# T7 sequence: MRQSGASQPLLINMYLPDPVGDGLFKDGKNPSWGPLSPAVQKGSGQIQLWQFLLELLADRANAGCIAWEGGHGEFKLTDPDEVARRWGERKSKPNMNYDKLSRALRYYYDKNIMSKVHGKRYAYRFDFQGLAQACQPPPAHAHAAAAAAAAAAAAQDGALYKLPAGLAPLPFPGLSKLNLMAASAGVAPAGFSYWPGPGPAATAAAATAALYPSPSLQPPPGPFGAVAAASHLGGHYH
# Method in brief: as §1
# [11] = target: ETV5 (Homo sapiens, UniProt P41161 1-510); details: protein: recombinant; tags: N-terminal GST; dsDNA, one strand shown
# ETV5, sequence (P41161 whole entry): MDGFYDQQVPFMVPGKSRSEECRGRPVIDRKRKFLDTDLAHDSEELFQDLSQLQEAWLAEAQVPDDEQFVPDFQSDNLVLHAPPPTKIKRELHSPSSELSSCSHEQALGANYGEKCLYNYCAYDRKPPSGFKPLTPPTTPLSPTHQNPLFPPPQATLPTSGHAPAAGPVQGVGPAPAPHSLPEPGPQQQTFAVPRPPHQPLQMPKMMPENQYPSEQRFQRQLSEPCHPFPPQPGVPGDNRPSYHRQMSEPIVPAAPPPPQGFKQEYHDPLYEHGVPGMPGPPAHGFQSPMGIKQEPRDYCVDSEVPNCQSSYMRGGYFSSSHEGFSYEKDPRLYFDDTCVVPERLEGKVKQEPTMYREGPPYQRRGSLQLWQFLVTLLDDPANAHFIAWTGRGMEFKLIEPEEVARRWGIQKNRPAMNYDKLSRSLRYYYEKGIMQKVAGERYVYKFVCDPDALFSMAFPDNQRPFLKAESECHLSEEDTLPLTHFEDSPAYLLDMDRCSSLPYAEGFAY
# Method in brief: as §1
# [12] = target: HSF1 (Homo sapiens, UniProt Q00613 1-529); details: protein: recombinant; tags: N-terminal GST; chain copies: 3; dsDNA, one strand shown
# HSF1, sequence (Q00613 whole entry): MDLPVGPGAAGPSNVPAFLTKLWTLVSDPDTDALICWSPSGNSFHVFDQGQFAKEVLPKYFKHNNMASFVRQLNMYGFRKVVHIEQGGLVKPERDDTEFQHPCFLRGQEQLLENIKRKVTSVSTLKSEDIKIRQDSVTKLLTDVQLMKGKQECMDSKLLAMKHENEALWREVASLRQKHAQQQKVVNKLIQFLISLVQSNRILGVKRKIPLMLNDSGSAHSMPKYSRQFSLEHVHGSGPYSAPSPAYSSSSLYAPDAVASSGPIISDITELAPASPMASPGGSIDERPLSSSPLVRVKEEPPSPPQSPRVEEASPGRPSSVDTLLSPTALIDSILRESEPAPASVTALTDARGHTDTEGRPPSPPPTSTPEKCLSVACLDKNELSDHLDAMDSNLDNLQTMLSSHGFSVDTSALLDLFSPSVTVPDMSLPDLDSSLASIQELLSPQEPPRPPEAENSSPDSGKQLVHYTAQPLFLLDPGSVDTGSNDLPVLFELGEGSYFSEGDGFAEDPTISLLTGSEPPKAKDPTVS
# Method in brief: as §1
# [13] = target: T8, SPIC (Homo sapiens, UniProt Q8N5J4 1-248); details: protein: recombinant; tags: N-terminal GST; dsDNA, one strand shown
# T8 sequence: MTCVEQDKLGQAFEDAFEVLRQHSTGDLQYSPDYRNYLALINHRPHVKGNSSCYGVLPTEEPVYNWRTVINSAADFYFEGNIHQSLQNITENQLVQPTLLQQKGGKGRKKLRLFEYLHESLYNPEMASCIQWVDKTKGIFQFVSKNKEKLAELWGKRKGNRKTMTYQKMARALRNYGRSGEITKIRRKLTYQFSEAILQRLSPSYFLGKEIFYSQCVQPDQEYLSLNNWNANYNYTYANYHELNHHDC
# Method in brief: as §1
# [14] = target: ELF4 (Homo sapiens, UniProt Q99607 1-663); details: protein: recombinant; tags: N-terminal GST; dsDNA, one strand shown
# ELF4, sequence (Q99607 whole entry): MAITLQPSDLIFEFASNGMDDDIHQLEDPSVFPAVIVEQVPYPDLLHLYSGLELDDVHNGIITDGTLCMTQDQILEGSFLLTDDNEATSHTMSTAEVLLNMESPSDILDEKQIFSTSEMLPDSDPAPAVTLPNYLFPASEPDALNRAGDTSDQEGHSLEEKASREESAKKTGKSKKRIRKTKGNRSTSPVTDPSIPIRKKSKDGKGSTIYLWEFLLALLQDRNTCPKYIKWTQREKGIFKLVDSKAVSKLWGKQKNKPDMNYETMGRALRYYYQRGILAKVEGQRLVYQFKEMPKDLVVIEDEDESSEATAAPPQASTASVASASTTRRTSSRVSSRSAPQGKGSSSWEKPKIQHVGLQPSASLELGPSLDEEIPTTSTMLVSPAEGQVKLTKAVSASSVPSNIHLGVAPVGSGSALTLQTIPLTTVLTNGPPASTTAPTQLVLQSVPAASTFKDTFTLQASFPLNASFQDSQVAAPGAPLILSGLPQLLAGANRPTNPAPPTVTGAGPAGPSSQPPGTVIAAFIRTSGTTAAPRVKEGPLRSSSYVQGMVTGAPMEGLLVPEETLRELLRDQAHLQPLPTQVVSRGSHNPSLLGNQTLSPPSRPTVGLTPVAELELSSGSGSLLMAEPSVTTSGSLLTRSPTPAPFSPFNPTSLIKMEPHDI
# Method in brief: as §1
# [15] = target: T9, ELK4 (Homo sapiens, UniProt P28324-2 1-405); details: protein: recombinant; tags: N-terminal GST; dsDNA, one strand shown
# T9 sequence: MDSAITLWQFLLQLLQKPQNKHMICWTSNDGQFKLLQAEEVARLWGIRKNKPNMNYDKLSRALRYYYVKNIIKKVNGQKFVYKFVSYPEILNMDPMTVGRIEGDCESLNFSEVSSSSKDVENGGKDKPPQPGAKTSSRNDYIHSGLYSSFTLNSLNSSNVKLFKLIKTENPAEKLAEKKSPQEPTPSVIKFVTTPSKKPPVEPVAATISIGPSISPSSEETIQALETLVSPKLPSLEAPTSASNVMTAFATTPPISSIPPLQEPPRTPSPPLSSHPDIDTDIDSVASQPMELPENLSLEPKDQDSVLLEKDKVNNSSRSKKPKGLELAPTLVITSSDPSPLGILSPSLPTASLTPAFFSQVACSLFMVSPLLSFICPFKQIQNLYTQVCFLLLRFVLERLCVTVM
# Method in brief: as §1
# [16] = target: T10, ETV2 (Homo sapiens, UniProt O00321 1-342); details: protein: recombinant; tags: N-terminal GST; dsDNA, one strand shown
# T10 sequence: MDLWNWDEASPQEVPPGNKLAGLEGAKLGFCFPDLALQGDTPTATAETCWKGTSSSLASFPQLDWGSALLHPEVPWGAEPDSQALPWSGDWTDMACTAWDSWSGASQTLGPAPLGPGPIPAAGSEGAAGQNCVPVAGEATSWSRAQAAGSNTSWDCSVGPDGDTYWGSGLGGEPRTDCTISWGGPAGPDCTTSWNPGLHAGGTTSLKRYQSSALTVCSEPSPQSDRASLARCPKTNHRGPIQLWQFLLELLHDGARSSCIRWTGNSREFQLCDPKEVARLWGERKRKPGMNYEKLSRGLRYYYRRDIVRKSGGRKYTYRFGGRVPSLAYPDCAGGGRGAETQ
# Method in brief: as §1
# [17] = target: T11, ELF3 (Homo sapiens, UniProt P78545 1-371); details: protein: recombinant; tags: N-terminal GST; dsDNA, one strand shown
# T11 sequence: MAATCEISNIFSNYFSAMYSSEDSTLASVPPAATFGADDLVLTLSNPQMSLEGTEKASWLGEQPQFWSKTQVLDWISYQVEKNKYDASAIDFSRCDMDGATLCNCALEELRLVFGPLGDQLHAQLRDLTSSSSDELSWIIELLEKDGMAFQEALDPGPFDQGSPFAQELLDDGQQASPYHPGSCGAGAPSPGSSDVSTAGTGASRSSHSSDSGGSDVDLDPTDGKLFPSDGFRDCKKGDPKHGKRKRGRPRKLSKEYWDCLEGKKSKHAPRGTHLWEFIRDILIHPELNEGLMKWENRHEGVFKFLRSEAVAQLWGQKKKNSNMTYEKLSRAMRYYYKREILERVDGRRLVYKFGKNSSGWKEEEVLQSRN
# Method in brief: as §1
# [18] = target: CRX (Homo sapiens, UniProt O43186 1-299); details: protein: recombinant; tags: N-terminal GST; dsDNA, one strand shown
# CRX, sequence (O43186 whole entry): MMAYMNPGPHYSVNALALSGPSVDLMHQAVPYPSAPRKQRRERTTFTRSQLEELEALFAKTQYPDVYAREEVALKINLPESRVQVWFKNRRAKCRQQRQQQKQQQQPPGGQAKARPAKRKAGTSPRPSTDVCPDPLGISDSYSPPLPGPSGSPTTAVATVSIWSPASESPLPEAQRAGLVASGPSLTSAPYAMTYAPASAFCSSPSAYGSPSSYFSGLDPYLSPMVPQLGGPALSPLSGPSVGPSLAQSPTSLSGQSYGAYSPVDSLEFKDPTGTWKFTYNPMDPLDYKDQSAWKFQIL
# Method in brief: as §1
# [19] = target: ETV1 (Homo sapiens, UniProt P50549 1-477); details: protein: recombinant; tags: N-terminal GST; dsDNA, one strand shown
# ETV1, sequence (P50549 whole entry): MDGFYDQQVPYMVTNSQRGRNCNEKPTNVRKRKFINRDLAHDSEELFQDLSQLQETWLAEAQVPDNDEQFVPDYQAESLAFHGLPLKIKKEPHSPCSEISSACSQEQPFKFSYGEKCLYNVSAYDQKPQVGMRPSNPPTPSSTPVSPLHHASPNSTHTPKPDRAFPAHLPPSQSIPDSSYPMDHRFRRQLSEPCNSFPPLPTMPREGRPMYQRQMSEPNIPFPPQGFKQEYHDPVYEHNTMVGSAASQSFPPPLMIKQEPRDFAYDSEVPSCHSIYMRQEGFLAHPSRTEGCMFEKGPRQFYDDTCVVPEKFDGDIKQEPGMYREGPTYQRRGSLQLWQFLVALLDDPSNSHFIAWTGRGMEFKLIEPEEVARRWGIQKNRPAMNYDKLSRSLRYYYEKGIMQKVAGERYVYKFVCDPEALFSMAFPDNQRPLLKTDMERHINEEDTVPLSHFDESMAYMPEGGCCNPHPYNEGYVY
# Method in brief: as §1
sequence,measurement,setting,value
TCTGAA,binding signal,[1],"1.11 fold enrichment (6-mer frequency, TF over GST control)"
same,binding signal,[2],"1.22 fold enrichment (6-mer frequency, TF over GST control)"
same,binding signal,[3],"1.13 fold enrichment (6-mer frequency, TF over GST control)"
same,binding signal,[4],"1.15 fold enrichment (6-mer frequency, TF over GST control)"
same,binding signal,[5],"1.18 fold enrichment (6-mer frequency, TF over GST control)"
same,binding signal,[6],"1.18 fold enrichment (6-mer frequency, TF over GST control)"
same,binding signal,[7],"1.18 fold enrichment (6-mer frequency, TF over GST control)"
same,binding signal,[8],"1.26 fold enrichment (6-mer frequency, TF over GST control)"
same,binding signal,[9],"1.17 fold enrichment (6-mer frequency, TF over GST control)"
same,binding signal,[10],"1.21 fold enrichment (6-mer frequency, TF over GST control)"
same,binding signal,[11],"1.09 fold enrichment (6-mer frequency, TF over GST control)"
same,binding signal,[12],"1.23 fold enrichment (6-mer frequency, TF over GST control)"
same,binding signal,[13],"1.2 fold enrichment (6-mer frequency, TF over GST control)"
same,binding signal,[14],"1.2 fold enrichment (6-mer frequency, TF over GST control)"
same,binding signal,[15],"1.14 fold enrichment (6-mer frequency, TF over GST control)"
same,binding signal,[16],"1.17 fold enrichment (6-mer frequency, TF over GST control)"
same,binding signal,[17],"1.18 fold enrichment (6-mer frequency, TF over GST control)"
same,binding signal,[18],"1.21 fold enrichment (6-mer frequency, TF over GST control)"
same,binding signal,[19],"1.21 fold enrichment (6-mer frequency, TF over GST control)"
